# From PubChem BioAssay (NCATS)
# Records with an inconclusive call do not appear. The source made the active and inactive calls. Calls follow the shape of the dose curve; as a rule, active = well fitted inhibition curve with a large enough effect; inconclusive = small, poorly fitted or top-dose-only effect; inactive = flat fitted curve, though single readings scatter.
# Tested on: Zika virus NS2B-NS3 protease
# Assay: Primary screen GU AMC qHTS for Zika virus inhibitors (AID 1347154); also: nearly all actives have a fitted effect of over 70% in size;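 as to activity change, negative = inhibition: 0% = no-inhibitor control and -100% = no-enzyme control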
# Conditions: Zika NS2B-NS3 unlinked protease, AMC fluorogenic substrate; series mostly up to 54.1 µM; activity change, negative = inhibition: at the top concentration
# How it was run: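 Unlinked Zika NS2B hydrophilic domain/NS3 protease domain noncovalent complex (25 nM final) in 10 mM Tris-HCl pH 8.0, 0.01% Tween 20, with AMC peptide substrate. Fluorescence (ex 340, em 450 nm) change over 15 min, room temperature; percent inhibition fitted to 4-parameter Hill equation.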
# Potency is read from the fitted curve at half-maximal effect.
Compound,"activity change, negative = inhibition",Potency
c1cc(-c2sc(-c3ccncc3)c(-c3ccncc3)c2-c2ccncc2)ccn1,-0.495% (inactive),–
COc1ccc(-c2oc3c(CC=C(C)C)c(OC4O[C@H](CO)[C@@H](O)[C@H](O)[C@@H]4O)cc(O)c3c(=O)c2OC2O[C@@H](C)[C@H](O)[C@@H](O)[C@@H]2O)cc1 (some centres undefined),-13% (inactive),–
Nc1ncnc2c1ncn2[C@@H]1O[C@H](CO)C[C@@H]1O,4.07% (inactive),–
CO[C@H]1C[C@@H]2CC[C@@H](C)[C@@](O)(O2)C(=O)C(=O)N2CCCC[C@@H]2C(=O)O[C@H]([C@@H](C)C[C@@H]2CC[C@H](O)[C@H](OC)C2)CC(=O)[C@H](C)C=C(C)[C@@H](O)[C@@H](OC)C(=O)[C@H](C)C[C@H](C)C=CC=CC=C1C,1.95% (inactive),–
O=C(N[C@@H](c1ccccc1)[C@@H]1CCCCN1)c1cccc(C(F)(F)F)c1Cl,-0.535% (inactive),–
Cc1cnc(C(=O)O)c[n+]1[O-],11.5% (inactive),–
CC(C)C(C)C=CC(C)C1CCC2C3=CC=C4CC(O)CCC4(C)C3CCC21C (centres undefined),-5.01% (inactive),–
COC(=O)N[C@H](C(=O)N1CCC[C@@H]1c1ncc(-c2ccc(-c3ccc(-c4cnc([C@@H]5CCCN5C(=O)[C@@H](NC(=O)OC)C(C)C)[nH]4)cc3)cc2)[nH]1)C(C)C,–,30.4 µM (active)
O=c1c(-c2ccc(O)cc2)coc2cc(OC3O[C@H](CO)[C@H](O)[C@H](O)[C@H]3O)cc(O)c12 (some centres undefined),-18.5% (inactive),–
NS(=O)(=O)c1ccc(NC2=CC(=O)c3ccccc3C2=O)cc1,7.68% (inactive),–
CON=C(C(=O)N[C@@H]1C(=O)N2C(C(=O)OCOC(=O)C(C)(C)C)=C(C=Cc3scnc3C)CS[C@H]12)c1csc(N)n1,12.5% (inactive),–
Oc1ccc(C2=Cc3ccc(O)cc3OC2)cc1,-0.671% (inactive),–
Clc1cc(Cl)cc(CNc2ncncc2-c2ccc3c(c2)OCO3)c1,-4.82% (inactive),–
NC(=O)NN=Cc1ccc([N+](=O)[O-])o1,-2.99% (inactive),–
NC[C@@H]1O[C@@H](O[C@H]2[C@@H](O)[C@H](O[C@@H]3[C@@H](O)[C@@H](N)C[C@H](N)[C@H]3O[C@H]3O[C@H](CN)[C@@H](O)[C@@H](O)[C@H]3N)O[C@H]2CO)[C@H](N)[C@@H](O)[C@@H]1O,-2.67% (inactive),–
CC(C)(Cc1ccc2ccccc2c1)NC[C@@H](O)COc1cccc(Cl)c1C#N,10.5% (inactive),–
C[C@]12CCC3c4ccc(O)cc4CCC3C1CCC2=O (some centres undefined),9.11% (inactive),–

Compound,"activity change, negative = inhibition",Potency
CC(=O)OC1C(C)OC(Oc2c(-c3ccc(O)cc3)oc3cc(O)cc(O)c3c2=O)C(O)C1OC(C)=O (centres undefined),-6.34% (inactive),–
CCC(=O)O[C@]1(C(=O)CO)CC[C@H]2[C@@H]3CCC4=CC(=O)CC[C@]4(C)[C@@H]3CC[C@@]21C,-3.46% (inactive),–
COc1cccc2c1CCCC2CCCN1CCN(C2CCCCC2)CC1 (centres undefined),–,inactive
CC(C)(C)C(=O)Oc1ccc2c(c1)nc(NC(=O)c1cccc([N+](=O)[O-])c1)n2CCCO,11.9% (inactive),–
C[C@@H]1CCN(C(=O)CC#N)C[C@H]1N(C)c1ncnc2[nH]ccc12,-3.66% (inactive),–
Cn1cc(C=C2C(=O)Nc3cccnc32)c2ccccc21,10.9% (inactive),–
COc1ccc(-c2coc3cc(O)ccc3c2=O)cc1,–,26.7 µM (active)
CCOC(CN1C(=O)[C@](CC(=O)Nc2ccc(C)cc2)(NC(=O)Nc2ccc(C)cc2)c2ccccc21)OCC,-14.3% (inactive),–
CCC(CC)[C@H](NC(C)=O)[C@@H]1[C@H](O)[C@@H](C(=O)O)C[C@@H]1N=C(N)N,3.88% (inactive),–
CCN(CC)CCOc1ccc(C(=C(Cl)c2ccccc2)c2ccccc2)cc1,5.42% (inactive),–
C[C@]12CC[C@@H]3c4ccc(O)cc4CC[C@H]3[C@H]1C[C@@H](O)[C@H]2O,6.48% (inactive),–
CC(C)n1cnc2c(NCCCCCCNC(=O)OC(C)(C)C)nc(NCCO)nc21,-12.6% (inactive),–
COc1cc(NC(=O)c2ccc(-c3ccc(Cl)cc3)o2)cc(OC)c1,7.29% (inactive),–
CC[C@@]1(O)C[C@H](O[C@H]2C[C@H](N(C)C)[C@H](O[C@H]3C[C@H](O)[C@H](O[C@H]4CCC(=O)[C@H](C)O4)[C@H](C)O3)[C@H](C)O2)c2c(cc3c(c2O)C(=O)c2c(O)cccc2C3=O)[C@@H]1C(=O)OC,8.37% (inactive),–
O=C(CCc1ccc(O)cc1)c1c(O)cc(O)cc1O[C@@H]1O[C@H](CO)[C@H](O)[C@H](O)[C@H]1O,-4.96% (inactive),–
COC(=O)C1=CO[C@@H](O)[C@@H]2C(CO)=CC[C@@H]12,2.4% (inactive),–
Nc1nc(F)nc2c1ncn2[C@@H]1O[C@H](COP(=O)(O)O)[C@@H](O)[C@H]1O,1.98% (inactive),–
